# In all, about 96,000 compounds went through this assay and about 20,000 (21%) were called active. A selection follows. A number with no mark means an inactive call.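 How the source made its calls: active means CYP2C19 inhibition above a set limit at 5 µM in the primary screen (cut at about 50% in these data); inactive means the rest.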 Residues, ends and D or L forms follow the SMILES beside them. *: point of attachment. Bz = O=C(c1ccccc1)*
# Target: Cytochrome P450 2C19 (Homo sapiens) (UniProt P33261)
# Sequence (P33261 whole entry, looked up): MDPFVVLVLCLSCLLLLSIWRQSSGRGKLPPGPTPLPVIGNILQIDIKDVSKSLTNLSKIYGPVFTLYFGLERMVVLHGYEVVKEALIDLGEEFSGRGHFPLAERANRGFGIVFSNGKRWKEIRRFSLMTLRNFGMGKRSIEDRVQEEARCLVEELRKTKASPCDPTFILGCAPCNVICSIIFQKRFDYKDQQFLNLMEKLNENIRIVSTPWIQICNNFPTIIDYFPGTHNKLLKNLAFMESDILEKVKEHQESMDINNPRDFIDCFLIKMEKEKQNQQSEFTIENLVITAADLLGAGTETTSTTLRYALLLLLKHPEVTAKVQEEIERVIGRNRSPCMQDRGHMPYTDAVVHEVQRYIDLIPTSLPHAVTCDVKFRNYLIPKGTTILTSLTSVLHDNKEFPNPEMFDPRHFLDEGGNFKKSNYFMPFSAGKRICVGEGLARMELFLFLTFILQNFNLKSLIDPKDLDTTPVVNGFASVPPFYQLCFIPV
# Experiment: blockers of cytochrome P450 2C19 activity – biochemical, luminescence, ADME assay, primary screen (AID 778);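 further: plate controls were negative control wells for no effect and 2.5 mM tranylcypromine positive control for full effect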
# Settings: CYP2C19 Supersomes, luciferin-H EGE luminescence, 30 min; at 5 µM; active compounds read high
row,Compound,inhibition
1,COc1ccc(S(=O)(=O)N2CCN(c3ncnc4c(-c5ccccc5)nsc34)CC2)cc1,38.2%
2,CC(=O)N1CCc2cc(S(=O)(=O)Nc3ccccc3N3CCN(C)CC3)ccc21,-2.4%
3,CN(NC(=O)c1ccccc1)c1nc2ccccc2nc1C(F)(F)F,35.4%
4,COc1ccc(C(=O)c2oc3ccc(Br)cc3c2NC(C)=O)cc1,-4%
5,CCC(=O)N1CCN=C1SCc1ccc(F)cc1,78.7% (active)
6,COc1ccc(-c2nnc(SCC(=O)c3ccco3)n2-c2ccccc2)cc1,-13.8%
7,COc1ccccc1CNS(=O)(=O)c1ccc(C)cc1,92.5% (active)
8,COc1ccc(-c2noc(CSc3ccc(C)cc3)n2)cc1,78.6% (active)
9,O=C(Nc1cccc(-c2nc3ncccc3o2)c1)c1ccco1,5.2%
10,CCOc1ccc(-c2nnc(-c3ccco3)o2)cc1,19%
11,COc1cc(Cl)c(C)cc1NC(=O)CSc1nnc(-c2cccnc2)n1Cc1ccco1,60.5% (active)
12,O=C(Nc1nnc(CCOCCOCCc2nnc(NC(=O)c3ccco3)s2)s1)c1ccco1,0.8%
13,Cn1c2c(c(=O)n(C)c1=O)C(c1cccc([N+](=O)[O-])c1)Nc1ccccc1O2 (stereo unspecified),18.9%
14,COc1cc2c(cc1OC)C(C(=O)NCc1ccco1)C1c3ccccc3CCN1C2=O (stereo unspecified),10.7%
15,CC(C)CCNC(=O)Cn1c(=O)oc2cc(S(=O)(=O)N3CC(C)CC(C)C3)ccc21 (stereo unspecified),19.4%
16,C=CCn1c(SCC(=O)/C(C#N)=C(\C)N)nc2sc(C)c(C)c2c1=O,6.6%
17,Cc1ccc(S(=O)(=O)Nc2ccccc2CNc2c(C)n(C)n(-c3ccccc3)c2=O)cc1,95.6% (active)
18,Cn1cc(S(=O)(=O)N2CCC(Cc3ccccc3)CC2)c(=O)n(C)c1=O,69.7% (active)
19,CN(C)/C=C/C(=O)c1ccccc1F,-7%
20,CCn1c(NC(=O)c2ccccc2)c(-c2cccs2)c(=O)c2ccccc21,-4.5%
21,CC(C)(O)C(=O)NN(C(=O)c1ccccc1)c1cccc(Br)c1,2.5%
22,CCOc1nc(NCCN2CCOCC2)nc(Nc2ccc(C)cc2)n1,11.1%
23,O=C1CCC(C(=O)Nc2ccc(OC(F)F)cc2)N1 (stereo unspecified),0%
24,CCOC(=O)N1CCN(C(=O)c2ccc(S(=O)(=O)c3ccc(C)cc3)c(NC(C)=O)c2)CC1,5.6%

row,Compound,inhibition
1,Cn1c(SCC(=O)Nc2cccc(NC(=O)c3cccs3)c2)nnc1-c1ccncc1,54% (active)
2,CC1(C)CC(CCC(=O)Nc2ccccc2Cl)C(=O)O1 (stereo unspecified),1.2%
3,COc1ccc(OC)c(C(=O)c2coc3ccc(O)c(CN4CCOCC4)c23)c1,52.4% (active)
4,COc1ccccc1CNC(=O)C1CCCN(S(=O)(=O)c2cccc3cccnc23)C1 (stereo unspecified),16%
5,O=S(=O)(Nc1ccc(Oc2ncccn2)c(Cl)c1)c1ccc(F)cc1,100% (active)
6,COCCCn1c(Cc2csc(Nc3cccc(Cl)c3)n2)nnc1SCC(=O)OC1CCCCC1,27.4%
7,COC(=O)c1ccccc1NC(=O)CSc1ccccn1,26.9%
8,O=S(=O)(c1ccc(F)cc1)n1ccc(-c2cnc(-c3ccccc3)s2)n1,13.6%
9,O=C(O)Cc1ccc(NC(=O)C2CCCCC2C(=O)O)cc1 (stereo unspecified),2.3%
10,Cc1ccccc1-n1c(C)cc(/C=N/NC(=O)c2ccc(CN3CCOCC3)cc2)c1C,24.3%
11,CC1Oc2ccccc2N(Cc2cccnc2)C1=O (stereo unspecified),26.8%
12,Cc1ccccc1N1CC(c2nc3ccccc3[nH]2)CC1=O (stereo unspecified),81.9% (active)
13,Cc1ccc(Nc2nc(CSc3nnnn3-c3ccccc3)cc(=O)[nH]2)cc1,16.7%
14,O=S1(=O)CCN2C(=N1)SC1=C2CCN(Cc2ccccc2)C1,48.1%
15,Cn1nnnc1SCc1cc(=O)[nH]c2ccccc12,2.9%
16,Nc1ccc(C(=O)OCC(=O)NC2CCCc3ccccc32)cc1[N+](=O)[O-] (stereo unspecified),34.6%
17,COc1ccc2occ(C(=O)c3ccc(N=C(C)N(C)C)cc3)c2c1,30.2%
18,Cc1nc(SCC(=O)Nc2cc(C)on2)c2c(C)c(C)sc2n1,9.2%
19,O=C(Nc1ccon1)c1sc2ccccc2c1Cl,1.4%
20,O=C(NC(Cc1ccccc1)C(=O)N1CCCC1C(=O)O)c1ccccc1 (stereo not drawn) (Bz-Phe-Pro-OH; configuration not given here),-4.1%
21,CCCOc1ccc(-c2nc(N)n[nH]2)cc1,5.8%
22,Cc1ccc(S(=O)(=O)NC(=O)N2CCCC(C)(C)C2)cc1,-4.4%
23,CC(CN1CCOCC1)c1ccccc1 (stereo unspecified),26.4%
24,Cn1c2ccccc2n2c(=O)c(=O)n(CC(=O)c3ccc(F)cc3)nc12,-11.2%

row,Compound,inhibition
1,Nc1nonc1-c1noc(-c2ccc(Br)o2)n1,47.6%
2,CCCn1nc2cc(C(=O)NCc3ccccc3)ccc2c1OCC,2.2%
3,Cc1ccc(-n2c(Cc3cccs3)nnc2SCC(=O)OC(C)C)cc1,98.1% (active)
4,Cc1nn(Cc2ccc(F)cc2)c(C)c1NC(=O)c1noc2c1CCc1ccccc1-2,1%
5,CC(NC(=O)COc1ccccc1)C(=O)NC1=NCCS1 (stereo unspecified),10.5%
6,COc1cccc(NC(=O)C2CCCN2C(=O)OCc2ccccc2)c1 (stereo unspecified),33.1%
7,CCCC(C)C(=O)Nc1ccc(NC(C)=O)cc1 (stereo unspecified),-6.8%
8,CCCCc1nnc(NC(=O)CSc2nc(C)cc(=O)[nH]2)s1,4.3%
9,Cc1[nH]nc(-c2ccc(OCc3cnn(-c4ccccc4)c3)cc2O)c1Oc1ccc(Cl)cc1,20.9%
10,CCN(CC)S(=O)(=O)c1cc(C(=O)Nc2ccccn2)ccc1C,60.7% (active)
11,Cn1c(=O)c2c(n(Cc3ccccc3)c1=O)NC(=O)C2CC(=O)N1CCc2ccccc2C1 (stereo unspecified),-9.3%
12,c1ccc(-n2nnnc2NC2CCCCCC2)cc1,33.5%
13,COc1ccc(-n2nc(C(=O)NCC(=O)Nc3cccc(C)n3)c3ccccc3c2=O)cc1,-1.3%
14,FC(F)(F)c1nnc2ccc(N3CCN(c4ccccc4)CC3)nn12,27.9%
15,CCC(=O)N1c2ccc(S(=O)(=O)CCC(=O)N3CCN(c4ccccc4)CC3)cc2CC1C (stereo unspecified),26.2%
16,COC(=O)Nc1ncc(CN2C(=O)c3ccccc3C2=O)s1,8.1%
17,CCOC(=O)N1CCC(N(CCOC)C(=O)Nc2ccc(C)c(C)c2)CC1,8.4%
18,Cc1ccc2nc(NCCCNC(=O)c3cnccn3)c(C#N)cc2c1,17.1%
19,CCOC(=O)N1CCC(Nc2c(NCCN3CCN(c4cccc(Cl)c4)CC3)c(=O)c2=O)CC1,2.4%
20,Cc1cc(N2CCCC2=O)cc(C)c1S(N)(=O)=O,-13.1%
21,O=C(Cc1ccc(-n2c(=O)[nH]c3ccccc3c2=O)cc1)N1CCN(c2cccc(Cl)c2)CC1,40.3%
22,Cc1ccc(S(=O)(=O)C(C#N)c2nc3ccccc3nc2N2CCCC2)cc1C (stereo unspecified),96.8% (active)
23,C=CCOC(=O)C1=C(C)OC(N)=C(C#N)C1c1ccc(F)cc1 (stereo unspecified),75.2% (active)
24,Cn1c(=O)c2c(nc(OCc3cccnc3)n2Cc2ccccc2)n(C)c1=O,16.8%

row,Compound,inhibition
1,Cc1cccc(NC(=O)CSc2nnc(NC(=O)CN3CCOCC3)s2)c1,0.9%
2,OC(COc1ccccc1)Cn1cc(Br)cn1 (stereo unspecified),54.1% (active)
3,COc1ccc(CCNC(=O)CSc2nnc(-c3cccc(F)c3)o2)cc1OC,95.8% (active)
4,CC(C)C(NC(=O)OCc1ccccc1)C(=O)OCC(=O)N1C(C)CCCC1C (stereo unspecified),40.3%
5,Cc1cc(C(F)(F)F)c(C#N)c(SCC(=O)NC2CC2)n1,13.5%
6,CCC1=C/C(=C\c2ccc3c(c2)OCO3)C(=O)S1,43.8%
7,Cc1ccc(C2=CSC3=NS(=O)(=O)CCN23)cc1C,2.5%
8,O=C(CN1CCN(C(=O)c2cccc(F)c2)CC1)Nc1ccccc1F,42.8%
9,Cc1ccc(Cc2c(C)nc3nc(SCC(=O)NCCN4CCOCC4)nn3c2C)cc1,-3.1%
10,CCOC(=O)CCC(=O)OCC(=O)NC(C)C1CC2CCC1C2 (stereo unspecified),10.6%
11,CCOC(=O)Cc1csc(NC(=O)CN(C)S(=O)(=O)c2ccc3c(c2)CCC(=O)N3)n1,-17.1%
12,Cc1cc(C=O)c(C)n1-c1ccc(NC2CCCCC2)c([N+](=O)[O-])c1,-2.5%
13,CCN1CCN(C(=O)c2ccccc2N(C)S(=O)(=O)c2ccc(C)cc2)CC1,-7.6%
14,N#CCSc1nc2c(c(=O)n1Cc1ccccc1)C1(CCCC1)Cc1ccccc1-2,-19%
15,C[N+](C)(C)CCNC(=O)c1c(O)c2c([nH]c1=O)CCCC2,7.7%
16,CCOC(=O)CN1C(=O)C(=O)c2cc(C)ccc21,-2.2%
17,Cc1ccc(F)cc1NC(=O)c1cccc(N(C)C)c1,8.6%
18,CCn1c(SCC(=O)Nc2nc3ccc(OC)cc3s2)nnc1-c1ccoc1C,51% (active)
19,CCCCN(CC)C(=O)CN(C)S(=O)(=O)c1cccc2nsnc12,21%
20,Cc1ccc(-c2nnc(-c3ccc(NC(=O)c4cccs4)cc3)o2)cc1,22.1%
21,COCCCNC(=O)C1CC(=O)N(c2ccc(C)cc2)C1 (stereo unspecified),5.7%
22,CCCc1nc2ccccc2c(=O)n1/N=C/c1ccc(O)c(O)c1,54.2% (active)
23,O=C(Nc1cc2ccccc2oc1=O)C1CCCCC1,0.3%
24,CCOC(=O)c1sc2nc(SC)nc(-c3ccccc3)c2c1N,6.9%
